# Measurements from paper PMC5540273 (PLoS ONE, 2017).
# Experiments:
# Conditions in all cases: concentration: 1 μM,replicates: in singlicate; n = 1
# MLK1 = system: T1, MLK1
# T1 construct: gene MAP3K9
# MLK2 = system: MLK2
# MLK3 = system: MLK3
# MRCKA = system: MRCKA
# MRCKB = system: T2, MRCKB
# T2 construct: gene CDC42BPB
# MST1R = system: MST1R
# MST1 = system: T3, MST1
# T3 construct: gene STK4
# MST2 = system: T4, MST2
# T4 construct: gene STK3
# MST3 = system: T5, MST3
# T5 construct: gene STK24
# MST4 = system: MST4
# 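Also: KINOMEscan kinase panel screen.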
SMILES,%Inh (MLK1) [%],%Inh (MLK2) [%],%Inh (MLK3) [%],%Inh (MRCKA) [%],%Inh (MRCKB) [%],%Inh (MST1R) [%],%Inh (MST1) [%],%Inh (MST2) [%],%Inh (MST3) [%],%Inh (MST4) [%]
Nc1nccc(-c2ccc3c(N)n[nH]c3c2)n1 [GSK1034945],0,0,0,11,5,27,3,0,0,0
COc1cccc(CNC(=O)NC2CCN(c3ccnc(Nc4cc(OC)c(OC)c(OC)c4)n3)C2)c1 (stereo not shown) [GSK1379765],25,26,41,17,0,49,0,27,0,0
C[C@@H](Oc1cc(-n2cnc3cc(-c4ccncc4)ccc32)sc1C(N)=O)c1ccccc1Cl [GSK479719],61,0,24,0,8,21,56,70,0,0
O=C1NCCc2[nH]c(-c3ccncc3)cc21,0,0,13,0,0,51,3,20,23,0
COc1cccc(OC)c1C(=O)Nc1cccc(-c2nn3ccccc3c2-c2ccnc(Nc3cccc(F)c3)n2)c1 [GSK361065],4,10,10,0,3,23,20,61,7,0
CN1CCN(CCCNc2nccc(-c3c(-c4ccc(F)cc4)nn4cc(C(N)=O)ccc34)n2)CC1 [GW622475],0,16,12,11,0,36,28,15,33,0
Cl.Nc1n[nH]c2cc(-c3ccccn3)ccc12 [GSK2189892],0,0,15,0,0,27,0,0,0,0
